High-throughput results from PubChem BioAssay.
The list is not random: actives were taken first. Their share in the collection is about 19%.
DT40 TDP1 no CPT – qHTS for Inhibitors of human tyrosyl-DNA phosphodiesterase 1 (TDP1): qHTS in cells in absence of CPT | actives 15% (n = 420,000) | AID 686978, 2013 | Potency, µM (top dose mostly 46.2 µM), inactives show top-dose activity change, negative = growth inhibition, most hits filed as inhibitors | DT40 Tdp1-/- hTDP1 cells, no CPT, ATP luminescence, 48 h; also: nearly all actives have a fitted effect of over 55% in size
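Growth kinetics read by CellTiter-Glo luminescence after ≥48 hr at 37 °C. Cells: DT40 Tdp1-/- stably carrying human TDP1, 400 per well, compound exposure in the absence of CPT (DMSO vehicle).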
HT1080-NT tox – kills 2HG-producing HT-1080-NT fibrosarcoma cells | HT-1080-NT fibrosarcoma viability, CellTiter-Glo ATP luminescence, 48 h | Potency, µM (doses to about 46.1 µM), without a hit: at the top dose activity, negative = less viability, actives largely listed as cytotoxic | actives 1.6% (n = 360,000) | AID 686970;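 also: NT is the 2HG producing partner of a matched IDH1 knockdown line; 0% = DMSO-treated cells and -100% = media-only wells without cells; nearly all actives have a fitted effect of over 55% in size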
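Fibrosarcoma NT cells, 750 per well in 5% FBS RPMI, were exposed to compound for 48 hours. Viability: CellTiter-Glo luminescence.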
KB-3-1 tox – KB-3-1 parental cell cytotoxicity. Potency, µM (top dose mostly 46.1 µM), most hits filed as cytotoxic. KB-3-1 viability, CellTiter-Glo ATP luminescence, 72 h. actives 1.4% (n = 400,000); also: nearly all actives have a fitted effect of over 60% in size
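Luminescent ATP read-out (CellTiter-Glo) measures survival of drug-naive KB-3-1 cells after 72 h compound exposure at 37 °C. Titration series was screened from lowest to highest concentration, with DMSO vehicle plates as background controls.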
HT1080 IDH1KD tx – HT-1080 IDH1 knockdown cell toxicity (counter line) | HT-1080 IDH1 knockdown viability, ATP luminescence, 48 h | Potency, µM (top dose mostly 46.1 µM), for inactives: at the highest dose activity, negative = toxicity, actives largely listed as cytotoxic | actives 2% (n = 360,000);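 also: 0% = DMSO wells and -100% = cell-free medium wells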
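Knockdown cells (IDH1KD HT-1080) received compounds 2 h after plating at 750 cells/well and were kept 48 h at 37 °C in 5% FBS RPMI. A CellTiter-Glo luminescence read gave % activity for curve fitting.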
KB-V1 cytotox – kills drug-selected multidrug resistant KB-V1 cells; KB-V1 MDR cells viability, CellTiter-Glo, 72 h; Potency, µM (top dose mostly 46.1 µM), usual class: cytotoxic; actives 3.4% (n = 400,000); AID 1347076; also: nearly all actives have a fitted effect of over 60% in size
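qHTS viability screen in drug-selected KB-V1 MDR cells: 72 h compound treatment at 37 degrees C, ATP luminescence end point.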
TDP1 cell CPT – DT40-hTDP1 cell growth loss with CPT | chicken DT40 Tdp1-/-;hTDP1 cells + 20 nM CPT, ATP luminescence, 48 h | Potency, µM (titrated, usually from 46.2 µM), inactives show at the top dose activity change, negative = growth inhibition, hits mostly inhibitors | actives 12% (n = 420,000); also: nearly all actives have a fitted effect of over 55% in size
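Cell growth measured by CellTiter-Glo luminescence after a minimum 48 h, 37 C compound exposure with 20 nM CPT in Tdp1-knockout DT40 cells stably expressing hTDP1, seeded 400/well; qHTS titration format.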
Numbers without * were called inactive; i = inactive; ? = inconclusive; · = no result shown. Calls follow the shape of the dose curve; as a rule, active = well fitted curve in the direction sought with a large enough effect; inconclusive = small, poorly fitted or top-dose-only effect, or another doubt; inactive = no such curve, though single readings can be large; an effect the other way counts as inactive or inconclusive. Unless noted, % is scaled to controls: 0 for no effect and ±100 for the full control effect; potency is read from the fitted curve at half-maximal effect.

SMILES | DT40 TDP1 no CPT | HT1080-NT tox | KB-3-1 tox | HT1080 IDH1KD tx | KB-V1 cytotox | TDP1 cell CPT
Cc1cccc(N2CCN(C(=O)c3ccc4c(c3)N(Cc3cccc(Cl)c3)C(=O)c3ccccc3S4(=O)=O)CC2)c1C | -5.7% | · | · | · | · | -7.1%
Cc1c(Nc2ncnc3c2cnn3-c2ccccc2)c(=O)n(-c2ccccc2)n1C | -21.0% | -3.2% | i | -9.5% | ? | ?
Nc1nc2ccccc2n1S(=O)(=O)c1ccccc1 | ? | -6.9% | i | -0.6% | i | ?
CCOc1ccc(NC(=O)Cn2c(=O)n(Cc3nc(-c4ccccc4)no3)c(=O)c3ccccc32)cc1 | ? | · | i | · | i | -19.0%
O=C(CSc1nnc(-c2cccs2)n1-c1ccccc1)N1CCOCC1 | -16.5% | -5.2% | i | 11.7% | i | -3.9%
CC(=O)N1c2ccc(S(=O)(=O)N3CCC(C(=O)Nc4ccc(F)cc4)CC3)cc2CC1C (configuration not stated) | 13µM* | -1.5% | i | -13.8% | i | 18.4µM*
Cc1cccc(C(=O)NCC(=O)OCc2cc(=O)n3nc(CC(C)C)sc3n2)c1 | -13.5% | · | i | · | i | -14.6%
CCc1ccccc1NC(=O)Cn1c(=O)n(Cc2ccc3c(c2)OCO3)c(=O)c2ccc(C(=O)NC3CCCCC3)cc21 | ? | · | i | · | i | 1.84µM*
Cn1c(O)c(C(C#N)=C2N=c3ccccc3=N2)c2ccccc21 | 11.6µM* | 8.6% | i | 5.0% | i | 8.2µM*
CCCCn1c(=O)n(C)c(=O)c2c(C(F)(F)F)cc(-c3ccncc3)nc21 | 11.2µM* | -1.3% | i | -6.4% | ? | 17.8µM*
Cc1ccc(S(=O)(=O)c2nc(-c3ccccc3)oc2SCC(=O)NC2CCCCC2)cc1 | 10.7% | · | i | · | i | -19.2%
CCN(CC)S(=O)(=O)c1ccc(C)c(NC(=O)Cc2ccc(S(=O)(=O)N3CCOCC3)s2)c1 | 20.6µM* | -9.2% | i | -21.2% | i | ?
CCCN(CCC)C(=O)CC(c1ccccc1)c1ccco1 (configuration not stated) | ? | -1.6% | i | -2.2% | i | ?
C#Cc1cccc(Nc2ncnc3cc(OC)c(OC)cc23)c1 | 23.1µM* | · | · | · | · | ?
O=C(Nc1nnc(C2CC2)s1)c1cncc(Br)c1 | -26.6% | 0.6% | i | 6.7% | i | -0.8%
COCCN(CC(=O)Nc1cccc(C)c1C)C(=O)C1CCN(S(=O)(=O)c2ccccc2)CC1 | -5.7% | -5.9% | i | -11.6% | 9.2µM* | ?
CC(=O)Nc1ccc(S(=O)(=O)N2c3ccc(F)cc3CCC2C)cc1 (configuration not stated) | 5.8µM* | ? | 9.2µM* | 20.6µM* | i | 7.31µM*
Cc1ccccc1CCNC(=O)c1ccc(Cn2c(=O)c3cccn3c3cccnc32)cc1 | 18.4µM* | · | · | · | · | ?
CC(=O)Nc1ccc(NC(=O)C(C)OC(=O)CCSc2ccccc2Cl)cc1 (configuration not stated) | ? | -3.8% | i | -3.4% | i | -27.9%
Cc1c2cnn(CC(=O)N3CCCCC3)c(=O)c2c(C)n1Cc1ccc(Cl)cc1 | 23.1µM* | · | ? | · | i | 23.1µM*
CN(C)C(=S)SCC(=O)Nc1ccc(Cl)cc1Cl | -13.1% | 5.4% | i | -5.3% | i | -5.0%
O=[N+]([O-])c1ccc(OCc2cnc(Cl)s2)c([N+](=O)[O-])c1 | ? | -3.4% | 6.51µM* | -11.1% | 1.16µM* | 20.1%
NC(=O)CC(NC(=O)c1cccc(Br)c1)c1ccc(N2CCN(c3ccc(F)cc3)CC2)c([N+](=O)[O-])c1 (configuration not stated) | 13µM* | -0.5% | i | 1.4% | i | 23.1µM*
Cc1ccc(C(=O)Nc2cccc(C(=O)NC3CCCC3)c2)cc1 | 16.4µM* | -3.4% | i | -20.2% | ? | ?
